In the supplement of paper PMC4022240:
± gives the standard deviation.

Key:
Test in all cases: peptide microarray binding signal (635 nm), min-max normalized on array (fraction of array maximum); higher = stronger binding
[1] = target: T1, HaloTag-ATRX ADD domain (163-292)
T1 chain: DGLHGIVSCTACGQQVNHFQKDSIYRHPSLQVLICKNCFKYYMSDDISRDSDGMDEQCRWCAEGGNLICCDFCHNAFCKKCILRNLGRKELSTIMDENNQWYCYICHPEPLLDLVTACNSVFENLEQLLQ
Description: (§1)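 Histone 13-mer peptides were synthesized as cellulose conjugates with a C-terminal 20-atom PEG linker and printed in triplicate on nitrocellulose. The sequence given is the unmodified backbone; PTMs (Kme1/2/3, Kac, Sph/Tph, Rme/Rme2a/Rme2s, Rcit) are listed in the label and the 'peptide modifications' condition. Slides were probed at 4 °C for 1 h with biotin-labelled (HQ)5-HaloTag reader fusions (ATRX-ADD, ING2-PHD) then streptavidin-Alexa647, or with rabbit histone antibodies then anti-rabbit Alexa647. The mean 635 nm signal of the triplicate spots was scaled 0-1 between the lowest and highest values on each array.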

[2] = target: HaloTag-ING2 PHD (mouse Ing2 200-280)
Description: as §1

[3] = target: anti-H3K4me3 antibody ab8580
Description: as §1

[4] = target: anti-H3K9me3 antibody ab8898
Description: as §1

[5] = peptide region: H2B 17-29, peptide modifications: H2BK20ac H2BK23ac H2BK24ac H2BK27ac H2BK28ac, binder concentration: 1:2,000 dilution
[6] = peptide region: H2B 17-29, peptide modifications: H2BK20ac H2BK23ac H2BK24ac H2BK27ac H2BK28ac, binder concentration: 1:10,000 dilution
[7] = peptide region: H2B 7-19, peptide modifications: H2BK12ac, binder concentration: 1:2,000 dilution
[8] = peptide region: H2B 7-19, peptide modifications: H2BK12ac, binder concentration: 1:10,000 dilution
[9] = peptide region: H2B 17-29, peptide modifications: H2BK20ac H2BK23ac H2BK28ac, binder concentration: 1:2,000 dilution
[10] = peptide region: H2B 17-29, peptide modifications: H2BK20ac H2BK23ac H2BK28ac, binder concentration: 1:10,000 dilution
[11] = peptide region: H2B 7-19, peptide modifications: H2BK16ac, binder concentration: 1:2,000 dilution
[12] = peptide region: H2B 7-19, peptide modifications: H2BK16ac, binder concentration: 1:10,000 dilution
[13] = peptide region: H2B 17-29, peptide modifications: H2BK20ac H2BK23ac, binder concentration: 1:2,000 dilution
[14] = peptide region: H2B 17-29, peptide modifications: H2BK20ac H2BK23ac, binder concentration: 1:10,000 dilution

## AVTKAQKKDGKKR [H2B 17-29 A V T Kac A Q Kac Kac D G Kac Kac R]
[1]; peptide region: H2B 17-29, peptide modifications: H2BK20ac H2BK23ac H2BK24ac H2BK27ac H2BK28ac, binder concentration: 50 nM
  peptide microarray binding signal: 0.00442 ± 0.00034
[1]; peptide region: H2B 17-29, peptide modifications: H2BK20ac H2BK23ac H2BK24ac H2BK27ac H2BK28ac, binder concentration: 500 nM
  peptide microarray binding signal: 0.01 ± 0.0008
[2]; peptide region: H2B 17-29, peptide modifications: H2BK20ac H2BK23ac H2BK24ac H2BK27ac H2BK28ac, binder concentration: 10 nM
  peptide microarray binding signal: 0.00871 ± 0.00071
[2]; peptide region: H2B 17-29, peptide modifications: H2BK20ac H2BK23ac H2BK24ac H2BK27ac H2BK28ac, binder concentration: 100 nM
  peptide microarray binding signal: 0.0154 ± 0.0025
[3]; [5]
  peptide microarray binding signal: 0.00208 ± 0.00036
[3]; [6]
  peptide microarray binding signal: 0.00257 ± 0.0004
[4]; [5]
  peptide microarray binding signal: 0.000936 ± 3.8e-05
[4]; [6]
  peptide microarray binding signal: 0.00236 ± 0.00011

## APAPKKGSKKAVT [H2B 7-19 A P A P K Kac G S K K A V T]
[1]; peptide region: H2B 7-19, peptide modifications: H2BK12ac, binder concentration: 50 nM
  peptide microarray binding signal: 0.00335 ± 0.0001
[1]; peptide region: H2B 7-19, peptide modifications: H2BK12ac, binder concentration: 500 nM
  peptide microarray binding signal: 0.0041 ± 0.00068
[2]; peptide region: H2B 7-19, peptide modifications: H2BK12ac, binder concentration: 10 nM
  peptide microarray binding signal: 0.00471 ± 0.00015
[2]; peptide region: H2B 7-19, peptide modifications: H2BK12ac, binder concentration: 100 nM
  peptide microarray binding signal: 0.00737 ± 0.00077
[3]; [7]
  peptide microarray binding signal: 0.000208 ± 4.5e-06
[3]; [8]
  peptide microarray binding signal: 0.000799 ± 1.7e-05
[4]; [7]
  peptide microarray binding signal: 0.00116 ± 0.00021
[4]; [8]
  peptide microarray binding signal: 0.00213 ± 0.00019

## AVTKAQKKDGKKR [H2B 17-29 A V T Kac A Q Kac K D G K Kac R]
[1]; peptide region: H2B 17-29, peptide modifications: H2BK20ac H2BK23ac H2BK28ac, binder concentration: 50 nM
  peptide microarray binding signal: 0.00429 ± 0.00027
[1]; peptide region: H2B 17-29, peptide modifications: H2BK20ac H2BK23ac H2BK28ac, binder concentration: 500 nM
  peptide microarray binding signal: 0.00667 ± 0.00058
[2]; peptide region: H2B 17-29, peptide modifications: H2BK20ac H2BK23ac H2BK28ac, binder concentration: 10 nM
  peptide microarray binding signal: 0.0115 ± 0.00023
[2]; peptide region: H2B 17-29, peptide modifications: H2BK20ac H2BK23ac H2BK28ac, binder concentration: 100 nM
  peptide microarray binding signal: 0.0129 ± 0.0013
[3]; [9]
  peptide microarray binding signal: 0.00221 ± 0.00083
[3]; [10]
  peptide microarray binding signal: 0.00097 ± 9.9e-06
[4]; [9]
  peptide microarray binding signal: 0.000634 ± 2e-05
[4]; [10]
  peptide microarray binding signal: 0.00104 ± 4.3e-05

## APAPKKGSKKAVT [H2B 7-19 A P A P K K G S K Kac A V T]
[1]; peptide region: H2B 7-19, peptide modifications: H2BK16ac, binder concentration: 50 nM
  peptide microarray binding signal: 0.00392 ± 4.6e-05
[1]; peptide region: H2B 7-19, peptide modifications: H2BK16ac, binder concentration: 500 nM
  peptide microarray binding signal: 0.0109 ± 0.00096
[2]; peptide region: H2B 7-19, peptide modifications: H2BK16ac, binder concentration: 10 nM
  peptide microarray binding signal: 0.0037 ± 0.00013
[2]; peptide region: H2B 7-19, peptide modifications: H2BK16ac, binder concentration: 100 nM
  peptide microarray binding signal: 0.00617 ± 0.00026
[3]; [11]
  peptide microarray binding signal: 0.00417 ± 0.00052
[3]; [12]
  peptide microarray binding signal: 0.00097 ± 9.9e-06
[4]; [11]
  peptide microarray binding signal: 0.000966 ± 4.4e-05
[4]; [12]
  peptide microarray binding signal: 0.00144 ± 7.5e-05

## AVTKAQKKDGKKR [H2B 17-29 A V T Kac A Q K Kac D G K K R]
[1]; peptide region: H2B 17-29, peptide modifications: H2BK20ac H2BK23ac, binder concentration: 50 nM
  peptide microarray binding signal: 0.00342 ± 3.7e-05
[1]; peptide region: H2B 17-29, peptide modifications: H2BK20ac H2BK23ac, binder concentration: 500 nM
  peptide microarray binding signal: 0.00562 ± 0.00013
[2]; peptide region: H2B 17-29, peptide modifications: H2BK20ac H2BK23ac, binder concentration: 10 nM
  peptide microarray binding signal: 0.00651 ± 0.00014
[2]; peptide region: H2B 17-29, peptide modifications: H2BK20ac H2BK23ac, binder concentration: 100 nM
  peptide microarray binding signal: 0.00468 ± 0.0004
[3]; [13]
  peptide microarray binding signal: 0.00213 ± 0.0003
[3]; [14]
  peptide microarray binding signal: 0.000685 ± 1.5e-05
[4]; [13]
  peptide microarray binding signal: 0.000544 ± 1.7e-05
[4]; [14]
  peptide microarray binding signal: 0.000865 ± 9e-06
